# Source: PubChem BioAssay (EPA / NIEHS)
# Records with an inconclusive call do not appear. Calls of active or inactive are those of the source. How the source made its calls: active means hit-call score of the fitted dose curve at least 0.9, where 1 is the maximum; inconclusive means response in the unintended direction; inactive means score below 0.9.
# Assays:
# [1] = target: human Protein Phosphatase, Mg2+/Mn2+ Dependent 1A (PPM1A), PPM1A (gene 5494) (UniProt P35813); test: NVS_ENZ_hPPM1A: NovaScreen (NVS) Enzymatic Assay for human Protein Phosphatase, Mg2+/Mn2+ Dependent 1A (PPM1A) (AID 2283198)
# Method in brief: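 Primary screen in duplicate at 25 uM, with actives then titrated to a maximum of 50 uM. Recombinant PPM1A dephosphorylation of fluorescent substrate measured at 1 h, with substrate and product separated by mobility shift; inhibition fitted against DMSO.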
# [2] = target: human Protein Tyrosine Phosphatase Non-receptor Type 1 (PTPN1), PTPN1 (gene 5770) (UniProt P18031); test: NVS_ENZ_hPTPN1: NovaScreen (NVS) Enzymatic Assay for human Protein Tyrosine Phosphatase Non-receptor Type 1 (PTPN1) (AID 2283201)
# Method in brief: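 Chemicals were first tested in duplicate at 25 uM, and those passing threshold went on to singleton concentration series topping at 50 uM. Recombinant enzyme, specific substrate, product separated by mobility shift, fluorescence read at 1.33 h; activity loss relative to DMSO.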
# [3] = target: Tyrosine-protein phosphatase non-receptor type 12 (Homo sapiens) (UniProt Q05209); test: NVS_ENZ_hPTPN12: NovaScreen (NVS) Enzymatic Assay for human Protein Tyrosine Phosphatase Non-receptor Type 12 (PTPN12) (AID 2283204)
# Method in brief: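 Single-concentration duplicates (25 uM) preceded singleton concentration-response up to 50 uM for chemicals passing threshold. Cell-free recombinant PTPN12 activity was read 1.33 h after dosing via fluorescence after mobility-shift separation; loss of signal versus DMSO.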
# [4] = target: Tyrosine-protein phosphatase non-receptor type 13 (Homo sapiens) (UniProt Q12923); test: NVS_ENZ_hPTPN13: NovaScreen (NVS) Enzymatic Assay for human Protein Tyrosine Phosphatase Non-receptor Type 13 (PTPN13) (AID 2283205)
# Method in brief: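 Screened first at a single 25 uM in duplicate; compounds passing the threshold (e.g. 30% inhibition) were rerun in concentration series, top 50 uM. Recombinant enzyme, fluorescent substrate, mobility-shift separation, 0.5 h read. Data fitted as inhibition relative to DMSO.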
# [5] = target: human Protein Tyrosine Phosphatase Receptor Type M (PTPRM), PTPRM (gene 5797) (UniProt P28827); test: NVS_ENZ_hPTPRM: NovaScreen (NVS) Enzymatic Assay for human Protein Tyrosine Phosphatase Receptor Type M (PTPRM) (AID 2283215)
# Method in brief: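 Read-out is fluorescence after electrophoretic separation of substrate and product, taken 1.33 h post-dosing with recombinant enzyme. Compounds screened at 25 uM in duplicate, then concentration series for actives; activity as signal loss relative to DMSO.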
# [6] = target: human Sirtuin 2 (SIRT2), SIRT2 (gene 22933) (UniProt Q8IXJ6); test: NVS_ENZ_hSIRT2: NovaScreen (NVS) Enzymatic Assay for human Sirtuin 2 (SIRT2) (AID 2283217)
# Method in brief: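 Single-point duplicate screen at 25 uM, then concentration-response (max 50 uM) for chemicals passing threshold. Enzyme activity of recombinant human SIRT2 measured after 1 hr by fluorescence with mobility-shift separation of product; DMSO baseline.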
# [7] = target: human Sirtuin 1 (SIRT1), SIRT1 (gene 23411) (UniProt Q96EB6); test: NVS_ENZ_hSIRT1: NovaScreen (NVS) Enzymatic Assay for human Sirtuin 1 (SIRT1) (AID 2283219)
# Method in brief: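 Cell-free recombinant SIRT1 with a fluorescent substrate; substrate and product separated by electrophoretic mobility shift and read by fluorescence intensity, 1 h after dosing. Primary screen at 25 uM in duplicate; hits re-run in concentration-response up to 50 uM, relative to DMSO.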
# [8] = target: human Tyrosine Protein Kinase Receptor Tie-2 (Tie2), TEK (gene 7010) (UniProt Q02763); test: NVS_ENZ_hTie2: NovaScreen (NVS) Enzymatic Assay for human Tyrosine Protein Kinase Receptor Tie-2 (Tie2) (AID 2283225)
# Method in brief: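 Substrate and product were separated by mobility shift and detected by fluorescence after a 1-hour reaction with recombinant Tie2. Chemicals passing a 25 uM single-point screen were titrated to a maximum of 50 uM. Results were normalized to DMSO baseline.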
# [9] = target: Serine/threonine-protein phosphatase PP1-alpha catalytic subunit (Homo sapiens) (UniProt P62136); test: NVS_ENZ_hPPP1CA: NovaScreen (NVS) Enzymatic Assay for human Protein Phosphatase 1 Aatalytic subunit Alpha (PPP1CA) (AID 2283200)
# Method in brief: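 Chemicals were first screened in duplicate at 25 uM, and those passing threshold (e.g. 30% inhibition) were run as concentration series to 50 uM. Cell-free recombinant protein, 1.33 h read, fluorescent substrate/product mobility-shift detection, normalised to DMSO.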
# [10] = target: Tyrosine-protein phosphatase non-receptor type 14 (Homo sapiens) (UniProt Q15678); test: NVS_ENZ_hPTPN14: NovaScreen (NVS) Enzymatic Assay for human Protein Tyrosine Phosphatase Non-receptor Type 14 (PTPN14) (AID 2283206)
# Method in brief: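 Fluorescent substrate turnover by recombinant human PTPN14 was measured 0.5 h after compound addition, with substrate and product separated by mobility shift. Single-point screening at 25 uM, then concentration-response up to 50 uM for chemicals meeting threshold (e.g., 30% inhibition).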
# [11] = target: human SRC Proto-Oncogene, Non-receptor Tyrosine Kinase (SRC), SRC (gene 6714) (UniProt P12931); test: NVS_ENZ_hSRC: NovaScreen (NVS) Enzymatic Assay for human SRC Proto-Oncogene, Non-receptor Tyrosine Kinase (SRC) (AID 2283223)
# Method in brief: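 Compounds passing 30% inhibition at 25 uM (duplicate) were titrated to a top concentration of 50 uM. Enzyme activity read by fluorescence with mobility-shift substrate/product separation after 1 h; DMSO baseline.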
# [12] = target: human Protein Tyrosine Phosphatase Receptor Type B (PTPRB), PTPRB (gene 5787) (UniProt P23467); test: NVS_ENZ_hPTPRB: NovaScreen (NVS) Enzymatic Assay for human Protein Tyrosine Phosphatase Receptor Type B (PTPRB) (AID 2283211)
# Method in brief: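 Recombinant human PTPRB with a fluorescent substrate, product separated by electrophoretic mobility shift; read 1 h after dosing. Primary screen in duplicate at 25 uM; actives then retested in concentration series; loss of signal versus DMSO.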
# [13] = target: human Protein Tyrosine Phosphatase Receptor Type C (PTPRC), PTPRC (gene 5788) (UniProt P08575); test: NVS_ENZ_hPTPRC: NovaScreen (NVS) Enzymatic Assay for human Protein Tyrosine Phosphatase Receptor Type C (PTPRC) (AID 2283212)
# Method in brief: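 Absorbance-based phosphatase activity of human PTPRC protein extracted from yeast was measured 1 h post-dosing. Compounds first tested at 25 uM in duplicate, then those passing threshold in singleton concentration series to 50 uM.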
# [14] = target: human Vascular Endothelial Growth Factor Receptor 3 (VEGFR3), FLT4 (gene 2324) (UniProt P35916); test: NVS_ENZ_hVEGFR3: NovaScreen (NVS) Enzymatic Assay for human Vascular Endothelial Growth Factor Receptor 3 (VEGFR3) (AID 2283229)
# Method in brief: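 Chemicals first run in duplicate at 25 uM, with actives re-tested in concentration series to a top of 50 uM. Recombinant VEGFR3 activity measured after 1 h via fluorescence with mobility-shift product separation; inhibition fitted relative to DMSO.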
# human Tyrosine Protein Kinase Receptor Tie-2 (Tie2), TEK (gene 7010), sequence (Q02763 whole entry, looked up): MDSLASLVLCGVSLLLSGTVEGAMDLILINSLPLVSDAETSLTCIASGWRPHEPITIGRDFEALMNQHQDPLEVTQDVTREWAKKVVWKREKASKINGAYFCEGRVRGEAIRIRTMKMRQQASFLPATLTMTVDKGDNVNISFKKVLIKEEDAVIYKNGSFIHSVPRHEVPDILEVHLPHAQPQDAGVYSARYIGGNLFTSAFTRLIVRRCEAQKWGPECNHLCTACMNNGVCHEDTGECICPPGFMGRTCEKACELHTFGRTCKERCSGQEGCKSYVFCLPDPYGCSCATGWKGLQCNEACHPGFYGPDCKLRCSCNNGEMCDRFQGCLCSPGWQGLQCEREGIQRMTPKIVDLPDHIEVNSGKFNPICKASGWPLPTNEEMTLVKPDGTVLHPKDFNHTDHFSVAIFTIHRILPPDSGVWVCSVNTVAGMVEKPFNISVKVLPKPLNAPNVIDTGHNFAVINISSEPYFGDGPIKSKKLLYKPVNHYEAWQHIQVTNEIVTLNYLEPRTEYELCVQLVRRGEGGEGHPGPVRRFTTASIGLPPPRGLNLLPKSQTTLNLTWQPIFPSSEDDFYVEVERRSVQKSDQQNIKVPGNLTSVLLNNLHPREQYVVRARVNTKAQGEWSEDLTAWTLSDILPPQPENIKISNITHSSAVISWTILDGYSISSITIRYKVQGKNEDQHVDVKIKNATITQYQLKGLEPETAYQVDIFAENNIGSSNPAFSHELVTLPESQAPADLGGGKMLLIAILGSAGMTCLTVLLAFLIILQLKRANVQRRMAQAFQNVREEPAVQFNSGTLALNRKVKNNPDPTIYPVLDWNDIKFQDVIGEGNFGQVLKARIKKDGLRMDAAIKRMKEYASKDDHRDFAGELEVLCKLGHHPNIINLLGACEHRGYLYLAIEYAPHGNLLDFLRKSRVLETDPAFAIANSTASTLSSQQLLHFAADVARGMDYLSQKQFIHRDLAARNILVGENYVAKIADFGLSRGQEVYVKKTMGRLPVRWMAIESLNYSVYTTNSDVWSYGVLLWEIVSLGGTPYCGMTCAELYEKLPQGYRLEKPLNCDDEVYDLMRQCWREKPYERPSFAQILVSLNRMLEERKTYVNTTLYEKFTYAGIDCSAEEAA
# Tyrosine-protein phosphatase non-receptor type 13 (Homo sapiens), sequence (Q12923 whole entry, looked up): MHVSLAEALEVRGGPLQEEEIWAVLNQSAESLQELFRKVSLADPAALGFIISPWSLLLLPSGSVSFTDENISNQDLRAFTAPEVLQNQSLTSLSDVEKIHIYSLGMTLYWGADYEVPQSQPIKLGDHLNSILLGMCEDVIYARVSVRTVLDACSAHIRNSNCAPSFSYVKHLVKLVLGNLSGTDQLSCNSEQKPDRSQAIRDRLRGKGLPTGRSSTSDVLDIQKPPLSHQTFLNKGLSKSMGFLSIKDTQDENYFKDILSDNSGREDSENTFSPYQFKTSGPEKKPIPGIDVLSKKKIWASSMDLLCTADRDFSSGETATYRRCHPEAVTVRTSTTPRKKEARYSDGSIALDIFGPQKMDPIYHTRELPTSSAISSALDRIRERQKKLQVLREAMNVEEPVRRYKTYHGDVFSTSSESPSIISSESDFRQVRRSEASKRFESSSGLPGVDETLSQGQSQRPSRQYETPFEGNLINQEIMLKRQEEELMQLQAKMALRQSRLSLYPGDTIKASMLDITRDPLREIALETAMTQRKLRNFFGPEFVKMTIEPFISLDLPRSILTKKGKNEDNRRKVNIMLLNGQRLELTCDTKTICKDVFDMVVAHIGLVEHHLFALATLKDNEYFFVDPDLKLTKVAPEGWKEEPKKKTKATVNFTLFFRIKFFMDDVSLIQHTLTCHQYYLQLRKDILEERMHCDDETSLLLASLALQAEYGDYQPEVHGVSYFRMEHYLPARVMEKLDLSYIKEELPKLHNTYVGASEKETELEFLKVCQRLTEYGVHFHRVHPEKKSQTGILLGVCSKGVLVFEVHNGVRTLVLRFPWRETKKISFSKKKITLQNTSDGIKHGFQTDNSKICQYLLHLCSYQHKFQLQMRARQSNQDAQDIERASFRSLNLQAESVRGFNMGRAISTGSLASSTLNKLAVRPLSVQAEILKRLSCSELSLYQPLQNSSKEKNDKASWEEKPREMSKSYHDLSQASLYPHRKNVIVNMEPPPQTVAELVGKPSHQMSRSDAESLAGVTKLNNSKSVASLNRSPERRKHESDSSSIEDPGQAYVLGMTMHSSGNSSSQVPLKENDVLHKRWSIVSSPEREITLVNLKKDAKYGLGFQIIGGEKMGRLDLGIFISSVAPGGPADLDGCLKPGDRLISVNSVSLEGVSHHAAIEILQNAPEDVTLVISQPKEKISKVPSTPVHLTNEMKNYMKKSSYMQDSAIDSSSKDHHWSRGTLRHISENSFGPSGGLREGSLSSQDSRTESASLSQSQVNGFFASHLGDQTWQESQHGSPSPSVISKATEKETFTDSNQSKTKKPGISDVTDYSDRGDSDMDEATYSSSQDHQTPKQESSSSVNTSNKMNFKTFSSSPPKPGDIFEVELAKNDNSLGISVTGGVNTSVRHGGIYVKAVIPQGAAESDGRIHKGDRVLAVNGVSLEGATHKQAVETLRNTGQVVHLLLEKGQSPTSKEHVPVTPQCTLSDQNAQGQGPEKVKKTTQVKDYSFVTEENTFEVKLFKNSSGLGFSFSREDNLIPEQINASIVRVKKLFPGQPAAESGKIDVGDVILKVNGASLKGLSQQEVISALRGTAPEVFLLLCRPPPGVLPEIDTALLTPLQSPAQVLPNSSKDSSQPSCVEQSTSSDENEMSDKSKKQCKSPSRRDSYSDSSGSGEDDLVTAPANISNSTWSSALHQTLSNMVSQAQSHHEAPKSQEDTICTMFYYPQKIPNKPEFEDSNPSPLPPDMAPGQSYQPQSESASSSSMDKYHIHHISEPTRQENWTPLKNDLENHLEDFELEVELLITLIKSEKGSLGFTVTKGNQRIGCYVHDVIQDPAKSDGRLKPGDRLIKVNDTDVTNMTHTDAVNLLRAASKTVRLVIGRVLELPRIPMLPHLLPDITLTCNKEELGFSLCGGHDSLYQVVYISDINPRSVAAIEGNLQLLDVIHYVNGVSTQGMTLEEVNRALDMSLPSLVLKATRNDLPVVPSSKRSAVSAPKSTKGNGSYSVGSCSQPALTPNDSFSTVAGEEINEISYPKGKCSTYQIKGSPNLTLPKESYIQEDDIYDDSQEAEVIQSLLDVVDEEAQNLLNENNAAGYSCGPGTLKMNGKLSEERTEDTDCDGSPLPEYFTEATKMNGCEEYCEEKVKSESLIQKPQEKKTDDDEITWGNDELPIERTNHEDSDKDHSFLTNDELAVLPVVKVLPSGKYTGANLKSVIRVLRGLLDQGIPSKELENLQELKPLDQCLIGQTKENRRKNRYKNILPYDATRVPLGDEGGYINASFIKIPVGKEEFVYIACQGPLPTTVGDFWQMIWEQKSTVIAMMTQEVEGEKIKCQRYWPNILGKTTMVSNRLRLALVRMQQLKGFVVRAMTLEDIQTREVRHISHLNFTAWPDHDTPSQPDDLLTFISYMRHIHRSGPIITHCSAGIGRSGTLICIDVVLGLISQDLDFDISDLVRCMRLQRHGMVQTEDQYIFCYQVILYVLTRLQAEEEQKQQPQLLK
# human Protein Tyrosine Phosphatase Receptor Type C (PTPRC), PTPRC (gene 5788), sequence (P08575 whole entry, looked up): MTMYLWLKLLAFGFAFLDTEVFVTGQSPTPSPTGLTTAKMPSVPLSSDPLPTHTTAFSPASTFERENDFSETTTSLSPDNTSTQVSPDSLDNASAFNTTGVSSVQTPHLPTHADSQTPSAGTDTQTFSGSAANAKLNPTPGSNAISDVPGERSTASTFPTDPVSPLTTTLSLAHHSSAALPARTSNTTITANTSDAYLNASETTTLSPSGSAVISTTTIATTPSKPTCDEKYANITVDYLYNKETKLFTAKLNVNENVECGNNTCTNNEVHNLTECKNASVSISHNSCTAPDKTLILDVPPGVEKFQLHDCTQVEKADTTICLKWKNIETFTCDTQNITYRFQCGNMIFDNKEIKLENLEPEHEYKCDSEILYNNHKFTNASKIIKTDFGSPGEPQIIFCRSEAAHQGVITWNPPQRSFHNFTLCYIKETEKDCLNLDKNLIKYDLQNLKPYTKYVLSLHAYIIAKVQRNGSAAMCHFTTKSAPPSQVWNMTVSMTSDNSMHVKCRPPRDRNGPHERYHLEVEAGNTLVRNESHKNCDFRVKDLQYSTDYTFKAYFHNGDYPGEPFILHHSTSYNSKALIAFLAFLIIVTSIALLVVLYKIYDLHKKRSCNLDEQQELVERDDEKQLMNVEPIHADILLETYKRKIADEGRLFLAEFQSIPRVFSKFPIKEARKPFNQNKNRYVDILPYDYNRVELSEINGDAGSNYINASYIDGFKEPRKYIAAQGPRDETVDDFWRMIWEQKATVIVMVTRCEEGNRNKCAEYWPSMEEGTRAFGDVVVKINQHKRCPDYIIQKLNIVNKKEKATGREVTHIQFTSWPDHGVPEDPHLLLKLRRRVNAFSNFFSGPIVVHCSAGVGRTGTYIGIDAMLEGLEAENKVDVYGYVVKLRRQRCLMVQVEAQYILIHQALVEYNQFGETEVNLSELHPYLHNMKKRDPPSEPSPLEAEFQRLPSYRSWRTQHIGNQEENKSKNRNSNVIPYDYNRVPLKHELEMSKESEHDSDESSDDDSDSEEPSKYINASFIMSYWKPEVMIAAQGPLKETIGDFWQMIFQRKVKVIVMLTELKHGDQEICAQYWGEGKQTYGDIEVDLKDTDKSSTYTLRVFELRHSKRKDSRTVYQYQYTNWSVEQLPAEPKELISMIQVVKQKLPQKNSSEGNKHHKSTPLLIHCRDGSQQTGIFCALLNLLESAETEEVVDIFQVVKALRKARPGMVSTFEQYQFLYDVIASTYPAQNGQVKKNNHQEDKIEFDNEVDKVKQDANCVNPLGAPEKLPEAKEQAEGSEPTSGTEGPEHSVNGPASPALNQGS
smiles,measurement,setting,value
CC(=O)[O][Hg][c]1ccccc1,outcome,[1],inactive
same,AC50,[2],9.68 µM (active)
same,AC50,[3],16 µM (active)
same,AC50,[4],5.38 µM (active)
same,outcome,[5],inactive
same,AC50,[6],2.46 µM (active)
same,AC50,[7],6.16 µM (active)
same,outcome,[8],inactive
CCC(C)(C)c1ccc(O)c(C(C)(C)CC)c1,outcome,[9],inactive
same,outcome,[7],inactive
O=C(Nc1ccc2[nH]ccc2c1)c1cc2cc(F)ccc2n1Cc1cccc(F)c1,outcome,[2],inactive
CCOC(=O)Nc1cccc(OC(=O)Nc2ccccc2)c1,outcome,[3],inactive
CC(C)(c1ccccc1)c1ccc(O)c(C(C)(C)c2ccccc2)c1,outcome,[4],inactive
ClC1(Cl)C2(Cl)C3(Cl)C4(Cl)C(Cl)(Cl)C5(Cl)C3(Cl)C1(Cl)C5(Cl)C24Cl (stereo unspecified),outcome,[10],inactive
same,outcome,[11],inactive
O=c1[nH]c(=O)[nH]c(=O)[nH]1,outcome,[12],inactive
O=C(O)C(F)(F)C(F)(F)C(F)(F)C(F)(F)C(F)(F)C(F)(F)C(F)(F)C(F)(F)C(F)(F)C(F)(F)F,AC50,[13],11.9 µM (active)
O=C(O)C(Cl)(Cl)Cl,outcome,[13],inactive
CC(C)(C)CC(C)(C)c1ccc(O)cc1,outcome,[6],inactive
COP(=S)(OC)Oc1ccc(Sc2ccc(OP(=S)(OC)OC)cc2)cc1,outcome,[8],inactive
Clc1ccc(C2(Cn3cncn3)CC(Br)CO2)c(Cl)c1 (stereo unspecified),outcome,[14],inactive
